# Measured values as given in the supplement of paper PMC4466140.
# Columns and labels:
# Test in all cases: SPOT peptide array binding signal intensity (averaged, normalized) (arbitrary units (background-subtracted, floor 0; scale differs between SH3 domains)); higher = stronger binding of the SH3 domain to the peptide
# ScBbc1 = target: ScBbc1
# Summary of the method: (§1)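 Binding signal refers to normalized, background-subtracted spot intensity averaged over replicates, expressed in arbitrary units that differ between domains. GST-fused SH3 domains from four yeast species were incubated at 10 μg/ml overnight at 4°C on cellulose membranes of synthetic 15-mer peptides with cysteines replaced by serines. Bound protein was detected with anti-GST antibody, an HRP anti-mouse secondary and luminol, and quantified with Genespotter.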
# ScBem1-D1 = target: ScBem1-D1
# Summary of the method: as §1
# ScBzz1-D1 = target: ScBzz1-D1
# Summary of the method: as §1
# ScBzz1-D2 = target: ScBzz1-D2
# Summary of the method: as §1
# ScCyk3 = target: ScCyk3
# Summary of the method: as §1
# ScFus1 = target: ScFus1
# Summary of the method: as §1
# ScHof1 = target: ScHof1
# Summary of the method: as §1
# ScHse1 = target: ScHse1
# Summary of the method: as §1
# ScLsb1 = target: ScLsb1
# Summary of the method: as §1
# ScLsb2 = target: ScLsb2
# Summary of the method: as §1
# ScLsb3 = target: ScLsb3
# Summary of the method: as §1
# ScLsb4 = target: ScLsb4
# Summary of the method: as §1
# ScMyo3 = target: ScMyo3
# Summary of the method: as §1
# ScMyo5 = target: ScMyo5
# Summary of the method: as §1
# ScNbp2 = target: ScNbp2
# Summary of the method: as §1
# ScPex13 = target: ScPex13
# Summary of the method: as §1
# ScRvs167 = target: ScRvs167
# Summary of the method: as §1
# ScSho1 = target: ScSho1
# Summary of the method: as §1
# ScSla1-D1-D2 = target: ScSla1-D1-D2
# Summary of the method: as §1
# ScSla1-D3 = target: ScSla1-D3
# Summary of the method: as §1
# SpAbp1-D1 = target: SpAbp1-D1
# Summary of the method: as §1
# SpBbc1 = target: SpBbc1
# Summary of the method: as §1
# SpBzz1-D1 = target: SpBzz1-D1
# Summary of the method: as §1
# SpBzz1-D2 = target: SpBzz1-D2
# Summary of the method: as §1
# SpCyk3 = target: SpCyk3
# Summary of the method: as §1
# SpHof1 = target: SpHof1
# Summary of the method: as §1
# SpHof1-2 = target: SpHof1-2
# Summary of the method: as §1
# SpHof1-3 = target: SpHof1-3
# Summary of the method: as §1
# SpHse1 = target: SpHse1
# Summary of the method: as §1
# SpLsb1 = target: SpLsb1
# Summary of the method: as §1
# SpLsb4 = target: SpLsb4
# Summary of the method: as §1
# SpMyo1 = target: SpMyo1
# Summary of the method: as §1
# SpNbp2 = target: SpNbp2
# Summary of the method: as §1
# SpPex13 = target: SpPex13
# Summary of the method: as §1
# SpRvs167 = target: SpRvs167
# Summary of the method: as §1
# SpSla1-D1-D2 = target: SpSla1-D1-D2
# Summary of the method: as §1
# SpSla1-D3 = target: SpSla1-D3
# Summary of the method: as §1
binder,measurement,setting,value
VYTRTAFQIPGDDKI,SPOT peptide array binding signal intensity,ScBbc1,≤ 0
same,SPOT peptide array binding signal intensity,ScBem1-D1,8
same,SPOT peptide array binding signal intensity,ScBzz1-D1,17.5
same,SPOT peptide array binding signal intensity,ScBzz1-D2,22.5
same,SPOT peptide array binding signal intensity,ScCyk3,≤ 0
same,SPOT peptide array binding signal intensity,ScFus1,≤ 0
same,SPOT peptide array binding signal intensity,ScHof1,≤ 0
same,SPOT peptide array binding signal intensity,ScHse1,≤ 0
same,SPOT peptide array binding signal intensity,ScLsb1,601
same,SPOT peptide array binding signal intensity,ScLsb2,895
same,SPOT peptide array binding signal intensity,ScLsb3,≤ 0
same,SPOT peptide array binding signal intensity,ScLsb4,≤ 0
same,SPOT peptide array binding signal intensity,ScMyo3,0.5
same,SPOT peptide array binding signal intensity,ScMyo5,≤ 0
same,SPOT peptide array binding signal intensity,ScNbp2,≤ 0
same,SPOT peptide array binding signal intensity,ScPex13,≤ 0
same,SPOT peptide array binding signal intensity,ScRvs167,1.83
same,SPOT peptide array binding signal intensity,ScSho1,≤ 0
same,SPOT peptide array binding signal intensity,ScSla1-D1-D2,≤ 0
same,SPOT peptide array binding signal intensity,ScSla1-D3,10.5
same,SPOT peptide array binding signal intensity,SpAbp1-D1,1
same,SPOT peptide array binding signal intensity,SpBbc1,≤ 0
same,SPOT peptide array binding signal intensity,SpBzz1-D1,75.5
same,SPOT peptide array binding signal intensity,SpBzz1-D2,≤ 0
same,SPOT peptide array binding signal intensity,SpCyk3,≤ 0
same,SPOT peptide array binding signal intensity,SpHof1,≤ 0
same,SPOT peptide array binding signal intensity,SpHof1-2,≤ 0
same,SPOT peptide array binding signal intensity,SpHof1-3,≤ 0
same,SPOT peptide array binding signal intensity,SpHse1,≤ 0
same,SPOT peptide array binding signal intensity,SpLsb1,68.5
same,SPOT peptide array binding signal intensity,SpLsb4,≤ 0
same,SPOT peptide array binding signal intensity,SpMyo1,3.5
same,SPOT peptide array binding signal intensity,SpNbp2,7
same,SPOT peptide array binding signal intensity,SpPex13,≤ 0
same,SPOT peptide array binding signal intensity,SpRvs167,0.333
same,SPOT peptide array binding signal intensity,SpSla1-D1-D2,2
same,SPOT peptide array binding signal intensity,SpSla1-D3,≤ 0
